Experimental findings from PubChem BioAssay AID493191 (Broad Institute, 2011) are described below.

In all, about 1,300 compounds went through this assay and about 330 (25%) were called active. The list is a sample of the results. Results with a measured potency or affinity are listed apart. Unmarked numbers belong to inactive results. No rule for the calls is given here.

The experiment can be described thus: MALME3 melanoma cell viability loss, dose response, orthogonal assay for MITF inhibitor project, CellTiter-Glo, cherry-picked (AID 493191). The note with it: CellTiter-Glo luminescence, 24 h; series mostly up to 35 µM; activity change, negative = inhibition: at the top concentration.
As for `CC(C)c1ccc(/C=N/Nc2ccc(C(=O)O)cc2)cc1`, the “activity change, negative = inhibition” value is 5.55%.
The value for `CCN1c2ccccc2NC2C1C(C(C)=O)C(=O)N2c1ccc(Cl)cc1` (stereo not given) was -8.47%.
The value for `Cc1nc(NCCOc2ccccc2)sc1C(=O)Nc1ccccc1` was -14.8%; that for `CCOC(=O)c1sc(-c2ccccc2)cc1N` was -45.5%; that for `CCOC(=O)c1c(C)[nH]c(C)c1C(=O)COC(=O)c1ccc([N+](=O)[O-])s1` was -39.1%.
Next, `COc1ccc(C)cc1Nc1nc(N)c2cc(OC)c(OC)cc2n1`: 10.8%.
For the compound `CC(C)CC(=O)NC(c1cccs1)c1ccc2cccnc2c1O` (stereo not given), the “activity change, negative = inhibition” value is -25.5%.
Next, `N/C(=N\OC(=O)c1ccncc1)c1cccc([N+](=O)[O-])c1`: 2.54%.
As to `Cc1c(C#N)c(NC(=O)CCl)n(Cc2ccccc2)c1C`, the “activity change, negative = inhibition” value is -33.6%.
The value for `Fc1cccc(Cl)c1CSc1nnc(-c2ccncc2)o1` was 7.71%.
Next, `Cc1ccc(OCC(=O)Nc2ccccc2F)cc1`: 2.26%; `CC(=O)N/C(N)=N/c1nc(=O)c2ccccc2s1`: 1.17%.
With `NC(=O)c1c(NC(=O)c2cccnc2)sc2c1CCCCC2`, the “activity change, negative = inhibition” value is 4.25%.
The value for `CCOc1ccc(N/C=C/C(=O)c2ccc(OC)c(OC)c2)cc1` was -6.29%; that for `OCCNc1c2ccccc2nc2ccccc12` was -5.45%.
For the compound `Clc1ccc(-c2noc(CN3CCOCC3)n2)cc1`, the “activity change, negative = inhibition” value is 6.68%.
In the case of `NNC(=O)Cn1c(SCc2ccccc2)nc2ccccc21`, the “activity change, negative = inhibition” value is 5.17%.
Regarding `O=C(Nc1ccc([N+](=O)[O-])cc1)c1ccccc1`, the “activity change, negative = inhibition” value was 11.7%.
The value for `COc1ccc(N/C=C\C(=O)c2ccc3ccccc3c2)cc1` was 1.62%; that for `COc1ccc(-c2csc(Nc3ccccn3)n2)cc1OC` was -15.7%; that for `Cc1ccccc1NCc1nc2ccccc2n1C` was -24.4%.
In the case of `O=C(c1cc2ccccc2oc1=O)N1CCN(c2ncccn2)CC1`, the “activity change, negative = inhibition” value is -25.8%.
As to `N#C/C(=C\c1ccc(OCc2ccc(C(=O)O)cc2)cc1)C(=O)N1CCOCC1`, the “activity change, negative = inhibition” value is -7.69%.
The value for `N#Cc1nc(/C=C/c2ccccc2)oc1NCCCN1CCOCC1` was -3.05%; that for `CCN1CCN(c2ccc(Nc3ccnc4ccccc34)cc2)CC1` was -36%; that for `CCn1c(C)cc(C(=O)CN2C(=O)c3ccccc3S2(=O)=O)c1C` was 8.52%.
Next, `Cc1ccc(SCc2cn3cc(Cl)ccc3n2)cc1`: -21.6%; `Cc1ccc(-c2c[n+](Cc3cccc(Cl)c3)c3n2CCC3)cc1`: -10.3%.
Next, `CCN(CC(=O)Nc1ccc2c(c1)OCCO2)C(=O)c1ccc([N+](=O)[O-])s1`: 2.27%; `CC(OC(=O)c1ccc([N+](=O)[O-])s1)C(=O)NC1CCCCC1C` (stereo not given): -15%; `O=[N+]([O-])c1ccc(/C=N/n2c(CO)nc3ccccc32)s1`: -47.3%.
Turning to `CCOC(=O)Cn1c(=NC(=O)c2ccc([N+](=O)[O-])s2)sc2ccccc21`, the “activity change, negative = inhibition” value is -16.7%.
As for `Nc1nc2ccccc2n1/N=C/c1ccc(-c2ccccc2)o1`, the “activity change, negative = inhibition” value was -1.36%.
Next, `C=CCn1c(C)cc(C(=O)CN2C(=O)c3ccccc3S2(=O)=O)c1C`: 8.23%; `Cn1c(/C=C/c2cccc([N+](=O)[O-])c2)c([N+](=O)[O-])c(=O)n(C)c1=O`: -1.13%; `Nc1ccc(-c2cc3ccccc3c(=O)o2)cc1`: -6.34%.
As for `Cn1c(COc2ccccc2Br)nc2ccccc21`, the “activity change, negative = inhibition” value is -8.31%.
For `O=C(CN1CCCCC1)Nc1scc2c1c(=O)oc1ccccc12`, the “activity change, negative = inhibition” value is 9.74%.
The value for `CCc1ccc(-c2cc(C(=O)Nn3cnnc3)c3ccccc3n2)cc1` was -34.7%; that for `O=C(Nc1ccccc1N1CCOCC1)c1ccc([N+](=O)[O-])o1` was -33%.
In the case of `Cc1cn(CCC(=O)Nc2ccccc2N2CCOCC2)c2ccccc12`, the “activity change, negative = inhibition” value is 0.439%.
The value for `FC(F)(F)Oc1ccc(-c2cn3cccnc3n2)cc1` was 9.48%.
Next, `CCN(CCO)c1ccc(N=Nc2cc(C)[nH]n2)cc1`: 1.47%; `COc1cc(/C=C/C(=O)c2ccc3c(c2)OCCO3)cc(Br)c1OCC(=O)N(C)C`: -25.1%.
Next, `COCc1cc(C)nc2sc(C(=O)Nc3ccc(OC)cc3)c(N)c12`: 18%; `Cc1cc(C)c2nc(N3CCC(C(=O)NCCCN4CC(C)CC(C)C4)CC3)sc2c1` (stereo not given): -1.77%.
Turning to `Cc1ccccc1-c1nc(CN2CCC(C(=O)NCCCN3CCCC(C)C3)CC2)c(C)o1` (stereo not given), the “activity change, negative = inhibition” value is -24.7%.
The value for `COc1cc(-c2nnc(-c3ccco3)o2)ccc1OCc1ccccc1` was 2.69%.
Next, `COc1ccc(-c2nc3n(c2C)Cc2ccccc2-3)cc1`: -13.5%; `COc1ccc(-c2nc(-c3ccccc3OC)no2)cc1OC`: 10.9%.
The value for `Cn1nnnc1Sc1ncnc2scc(-c3ccc[nH]3)c12` was -24.7%; that for `S=c1[nH]nc(-c2ccco2)n1/N=C/C(Cl)=C/c1ccccc1` was -8.95%; that for `O=C(Nc1ccc(-c2nc3ncccc3o2)cc1)c1ccc([N+](=O)[O-])o1` was -49.7%.
`Oc1cc(NCc2cccnc2)ccc1-c1nc2ccccc2o1`: the “activity change, negative = inhibition” value was -0.708%.
Next, `Cc1ccc2nc(-c3cccnc3)oc2c1`: -3.42%; `O=C(Nc1ccccc1Cl)c1cc(=O)c2ccccc2o1`: 1.46%; `CC(=NNC(=S)N1CCN(c2ccccn2)CC1)c1nccs1`: -16.1%.
The value for `Oc1c(Cl)cc(Cl)cc1/C=N/Nc1ncc(Br)cn1` was -18.3%.
Next, `CC(C)(C)C1CCC(OC(=O)CN2CCCCC2)CC1` (stereo not given): -13.2%; `Cc1ccc(NC(=O)Nc2ccccc2)nc1`: -5.49%.
